Compound activity: PubChem, National Center for Advancing Translational Sciences (NCATS)
HP1b chromo inh: blocks HP1-beta chromodomain binding to methylated histone tails. P83916. AlphaScreen HP1-beta / biotin-H3K9me3 peptide binding. Potency, µM (doses to about 114 µM), for the others: at the highest dose activity change, negative = inhibition, most hits filed as inhibitors. 0.56% of 390,000 active. AID 540317; note: nearly all actives have a fitted effect of over 70% in size
Target sequence (P83916 whole entry, looked up): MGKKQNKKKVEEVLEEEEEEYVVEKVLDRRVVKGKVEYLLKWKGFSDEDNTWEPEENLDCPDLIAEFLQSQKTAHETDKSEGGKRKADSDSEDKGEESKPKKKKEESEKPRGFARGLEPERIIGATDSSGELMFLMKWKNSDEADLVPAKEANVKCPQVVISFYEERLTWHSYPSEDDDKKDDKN
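HP1-beta protein (50 nM final) preincubated 30 min at room temperature with biotinylated H3(1-18)K9me3 peptide (50 nM) in PBS pH 7.4, 0.01% Tween-20, then compound added for 30 min. AlphaScreen streptavidin donor/nickel chelate acceptor beads (10 ug/mL final), 30 min dark, luminescence read.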
JMJD2A Tudor inh: blocks the human JMJD2A Tudor domain | O75164 | AlphaScreen JMJD2A-Tudor / H3K4me3 peptide binding | Potency, µM (top dose mostly 114 µM), inactives show top-dose activity change, negative = inhibition, hits mostly inhibitors | 4.4% of 390,000 active; note: % is set by controls: 0 for no effect and ±100 for the full control effect; nearly all actives have a fitted effect of over 50% in size
BAZ2B inh: inhibitors of human BAZ2B bromodomain; Q9UIF8; AlphaScreen BAZ2B-H3K14Ac peptide displacement; Potency, µM (titrated, usually from 114 µM), for the others: top-dose activity change, negative = inhibition, actives largely listed as inhibitors; 4.4% of 360,000 active; note: % is set by controls: 0 for no effect and ±100 for the full control effect; nearly all actives have a fitted effect of over 60% in size
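BAZ2B 50 nM plus b-H3(5-23)K14Ac 50 nM, PBS pH 7.4/0.01% Tween-20, 30 min RT; compound added (max 110 uM), 30 min RT; streptavidin donor/Ni-chelate acceptor beads 10 ug/mL final, 20 min dark; AlphaScreen read.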
Sfp inh: Sfp phosphopantetheinyl transferase inhibition; Biochemical Sfp PPTase activity, qHTS; Potency, µM, for inactives: largest response in the series, negative = inhibition, hits mostly inhibitors; 3.5% of 310,000 active;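 note: the enzyme is Sfp with the accession as filed and its product quenches rhodamine fluorescence; 0% = enzyme reaction without inhibitor and -100% = no enzyme wells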
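Step 1, compound plus 15 nM Sfp-PPTase, 15 min, room temperature. Step 2, add rhodamine-CoA (5 uM) and BHQ-2-YbbR (12.5 uM). Step 3, read 525/598 nm fluorescence at 0 and 30 min.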
G9a inh: G9a (human) methyltransferase inhibition; AID 504332; G9a H3K9 monomethylation, AlphaScreen, 2 h; 8.8% of 350,000 active; Potency, µM (titrated, usually from 102 µM), without a hit: at the top dose activity, negative = inhibition, most hits filed as inhibitors; note: % is set by controls: 0 for no effect and ±100 for the full control effect; nearly all actives have a fitted effect of over 75% in size
Target sequence (Q96KQ7 913-1193 limits assumed): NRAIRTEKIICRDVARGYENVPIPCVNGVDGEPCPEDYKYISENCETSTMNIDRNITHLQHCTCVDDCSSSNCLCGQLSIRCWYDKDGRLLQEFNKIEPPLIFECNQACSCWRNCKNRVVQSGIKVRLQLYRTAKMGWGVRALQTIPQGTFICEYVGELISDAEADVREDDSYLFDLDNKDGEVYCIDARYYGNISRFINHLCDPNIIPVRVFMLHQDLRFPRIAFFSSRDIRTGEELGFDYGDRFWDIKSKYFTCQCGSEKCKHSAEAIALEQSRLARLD
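Quantitative HTS format: methyltransferase activity on a biotin-tagged H3K9 peptide is measured by AlphaScreen, using a rabbit anti-monomethyl-H3K9 antibody with streptavidin donor and anti-IgG acceptor beads. Final levels are 20 nM enzyme, 500 nM peptide, 20 uM SAM; 2 h RT.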
PLK1 PBD inh: blocks phosphopeptide binding to human PLK1 polo-box domain; P53350; Plk1 PBD binding of FITC phosphopeptide, fluorescence polarization; Potency, µM, inactives show max response, negative = inhibition, most hits filed as inhibitors; 2.8% of 360,000 active; AID 720504; note: series mostly up to about 57 µM; % is set by controls: 0 for no effect and ±100 for the full control effect; nearly all actives have a fitted effect of over 65% in size
Active calls of the source: *; ? = inconclusive; · = not tested or not shown; [ ] = remark or other dose. A selection: hits, their analogues and other compounds. The true share with any hit is near 12%. Calls come from the whole dose curve; as a rule, active = well fitted curve in the direction sought with a large enough effect; inconclusive = small, poorly fitted or top-dose-only effect, or another doubt; inactive = no such curve, though single readings can be large; an effect the other way counts as inactive or inconclusive. Potency is the fitted concentration of half-maximal effect.

SMILES	HP1b chromo inh	JMJD2A Tudor inh	BAZ2B inh	Sfp inh	G9a inh	PLK1 PBD inh
COC(=O)c1[nH]c2cc(OC)ccc2c1NC(=O)CCN1CCCC(C)(C)C1	9.4%	-5.3%	-4.9%	13.0%	56.2µM*	-7.1%
Nc1nnnn1/N=C/c1cc(Br)ccc1O	12.2%	28.2µM*	·	·	·	-9.6%
COc1cccc(CNC(=O)CCC2CCCN(C(=O)c3cccnc3SC)C2)c1 (stereo not given)	3.9%	39.8µM*	6.7%	3.1%	-0.9%	-1.7%
Cc1cccc(C(=O)NC(NC(=S)Nc2ccc(S(N)(=O)=O)cc2)C(Cl)(Cl)Cl)c1 (stereo not given)	16.7%	-20.8%	?	-8.4%	?	-0.9%
Cc1oc(C(=O)O)cc1COc1ccc2c3c(c(=O)oc2c1C)CCC3	16.6%	2.1%	12.6µM*	3.4%	50.1µM*	-8.7%
COc1ccc(C2/C(=C(/O)c3ccc(C)cc3)C(=O)C(=O)N2C)cc1 (stereo not given)	9.0%	-7.7%	11.1%	10.6%	?	1.4%
Cc1nn(C(C)C(=O)O)c(C)c1[N+](=O)[O-] (stereo not given)	26.8%	9.2%	1.3%	18.9%	20.0%[0.501 µM]	3.8%
O=C(Nc1cccc(-c2csc(Nc3ccccc3)n2)c1)c1ccccc1	13.0%	-25.9%	-9.8%	15.2%	-3.6%[59 µM]	3.3%
CCOC(=O)c1ccc(S(=O)(=O)Nc2nc3cc(S(=O)(=O)NC4=NCCCCC4)ccc3s2)cc1	-21.5%	89.1µM*	·	28.2µM*	3.55µM*	23.8µM*
COc1ccc(NC(C)=[N+](C)CCNS(=O)(=O)c2ccc(Cl)cc2)cc1	?	25.1µM*	56.2µM*	70.8µM*	?	24.5%
Cc1ccc(C(=O)NC(=S)Nc2ccc(N3CCOCC3)cc2)cc1C	?	50.1µM*	20µM*	1.1%	?	?
Cc1nnc(C)n1/N=C/c1cc(Br)cc(Br)c1O	13.5%	-23.3%	50.1µM*	-10.2%	1.58µM*	-23.8%
C=CCN1C(=O)/C(=C\c2ccc(OC(=O)c3ccco3)c(OC)c2)SC1=S	-20.1%	?	10µM*	0.6%	14.1µM*	3.2%
C=C(C)CCC1(C)NC(=O)N(c2ccccc2)N1 (stereo not given)	26.3%	-1.8%	-18.6%	-9.1%	?	-0.5%
O=C(CC(c1cccs1)N1Cc2ccccc2C1=O)Nc1ccc(F)cc1 (stereo not given)	30.9%	-3.8%	-3.8%	·	-1.7%[59 µM]	·
CCS(=O)(=O)Nc1cc(-c2cn3ccc(C)cc3n2)ccc1C	29.1%	-20.4%	-26.2%	·	-15.3%[59 µM]	·
Cc1ccc(CNC(=O)C2CCCN(S(=O)(=O)c3ccc(F)cc3)C2)cc1 (stereo not given)	11.3%	-7.6%	0.9%	-1.5%	·	-14.1%
COc1ccc(OC)c(C(=O)CN2C(=O)C(=O)N(C3CCCC3)C2=O)c1	31.0%	-12.3%	·	·	·	2.2%
CC(C)(C)NC(=O)COc1ccc2oc3c(c2c1)CCCC3	5.8%	3.9%	-4.3%	11.1%	?	-16.5%
Cc1cccc(CSc2cccc3cccnc23)c1	148.3%	19.7%[57.1 µM]	62.1%	-21.0%	178.2%	10.6µM*
Cn1c(C(=O)N2CCCC(C(=O)NCCc3ccccc3)C2)cc2sccc21 (stereo not given)	19.9%	-11.7%	-3.1%	-29.8%	·	-2.6%
COc1ccc(OC)c(/C=C2\N=C(c3ccccc3)OC2=O)c1	36.8%	2.8%	2.2%	14.0%	11.2%[0.501 µM]	11.9µM*
CCC(c1nnnn1C(C)(C)C)N(Cc1ccco1)Cc1cc2cccc(C)c2[nH]c1=O (stereo not given)	-2.8%	-34.9%	?	56.2µM*	?	3.8%
CCCC(C)C(=O)OCC(=O)Nc1ccc(Br)cc1 (stereo not given)	·	·	4.2%	15.5%	31.6µM*	·
CC(C)(C)c1ccc(C(=O)NC(=S)Nc2ccc(N3CCOCC3)cc2)cc1	8.2%	-17.1%	-12.3%	-2.1%	-13.2%	-7.9%
SMILES	HP1b chromo inh	JMJD2A Tudor inh	BAZ2B inh	Sfp inh	G9a inh	PLK1 PBD inh
CN1CCN(S(=O)(=O)c2cccc(C(=O)NC3(C)CCS(=O)(=O)C3)c2)CC1 (stereo not given)	15.2%	-4.5%	-1.9%	·	-3.6%[12.7 µM]	-2.5%
Cc1cc(C(=O)NCc2ccc(C(=O)O)o2)c(C)o1	?	22.4µM*	56.2µM*	6.7%	?	-15.9%
c1ccc(-c2ccccc2OCCCN2CCCCC2)cc1	-19.6%	7.94µM*	?	-35.4%	8.91µM*	-3.8%
C[C@H](CO)N1C[C@H](C)[C@@H](CN(C)Cc2ccccc2)Oc2ccc(NC(=O)Cn3cnnn3)cc2C1=O	36.0%	-2.7%	·	·	·	-2.1%
COc1ccc(C(=O)N2CCN(c3ccc([N+](=O)[O-])c(NCCc4ccc(OC)c(OC)c4)c3)CC2)cc1	-9.2%	?	-30.0%	5.9%	-3.2%[59 µM]	5.6%
CC(=O)c1ccc(NC(=O)COCc2cc(-c3ccc(F)cc3)on2)cc1	4.1%	-10.2%	3.0%	·	6.1%[59 µM]	·
CC1=C/C(=C\c2ccc(Br)o2)C(=O)O1	?	39.8µM*	31.6µM*	2.6%	?	18.9µM*
CCc1ccc(NC(=O)COC(=O)Cn2cnc3ccccc32)cc1	32.0%	-2.1%	5.4%	·	-39.1%	0.6%
COc1ccc(C(=O)NNC(=S)NC(=O)c2cccs2)cc1	27.7%	-21.2%	-11.9%	23.8%	39.8µM*	-18.7%
CCc1nnc(SCC(=O)Nc2ccc(N3CCOCC3)cc2)o1	10.1%	-12.4%	4.1%	8.2%	-0.6%[12.7 µM]	2.2%
O=C(COc1ccccc1)N1CCN(C(=O)c2ccc([N+](=O)[O-])cc2)CC1	46.2%	-26.5%	-7.0%	-1.6%	·	-0.6%
COc1cccc(/C=C2\SC(=S)N(CCC(=O)N3CCCCC3CCO)C2=O)c1 (stereo not given)	?	?	31.6µM*	-25.7%	56.2µM*	-14.1%
CCC1CN(C(=O)N2CCC(C(=O)NCc3cccs3)CC2)c2ccccc2O1 (stereo not given)	42.1%	-0.3%	0.9%	·	3.0%[59 µM]	·
O=C(Nc1ccc2c(c1)OCCO2)c1cc2sccc2n1Cc1ccccc1	5.1%	-25.4%	?	-1.6%	25.0%[0.501 µM]	-0.6%
C[C@H](NS(=O)(=O)c1ccc(F)cc1)C(=O)OCC(=O)c1c(N)n(C)c(=O)n(C)c1=O	12.3%[57 µM]	36.9%	·	·	·	-28.9%
CSc1ncc2[nH]c(C(O)c3ccccc3)nc2n1 (stereo not given)	42.2%	?	·	·	·	-4.7%
COc1ccc2[nH]c(=O)c(CN(Cc3ccco3)Cc3nnnn3Cc3ccccc3)cc2c1	21.1%	-2.9%	2.2%	56.2µM*	50.1µM*	-5.1%
COc1ccccc1NC1=NCC(=O)N1Cc1ccccc1	16.0%	-5.3%	-8.4%	-14.0%	3.8%[0.501 µM]	-5.9%
COc1cc(-c2nnc(SCC(=O)c3ccccc3)o2)cc(OC)c1OC	4.8%	-14.4%	-6.4%	8.5%	-40.2%	-12.3%
